5 molecules from PubChem BioAssay can be followed below.

Calls of active or inactive are those of the source.

The nature of assay [1]: small molecules captured by biotinylated probe aFSTL3 – biochemical, small-molecule microarray, fluorescence 635/667, stem cell growth factor project, primary screen (AID 1064).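 Note: measures binding of the biotinylated anti-FSTL3 antibody to printed compounds.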 To be noted: higher = more signal.
Assay [2] is described as follows: binders from COS7 lysate, DM2A8 probe, primary screen, torsin A project, cell lysate, small-molecule microarray, fluorescence 635/667 (AID 1065). The settings on record: higher = more signal, COS7 lysate expressing mutant human TOR1A.
Assay [3] can be described thus: small molecules captured by biotinylated probe aFGF2 – biochemical, small-molecule microarray, fluorescence 635/667, stem cell growth factor project, primary screen (AID 1067).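 Note: measures binding of biotinylated aFGF2 protein to printed compounds on slides; z-score merges feature fluorescence and signal-to-noise across triplicate slides.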 To be noted: higher = more signal.
Assay [4] can be described thus: small molecules captured by biotinylated probe aFGF10 – biochemical, small-molecule microarray, fluorescence 635/667, stem cell growth factor project, primary screen (AID 1071).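 Note: score merges 667 nm spot intensity and signal to noise from triplicate slides.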 To be noted: higher = more signal.
Assay [5] concerns the target Neurogenic locus notch homolog protein 2 (Homo sapiens) (UniProt Q04721). Description: small molecules binding Notch2 protein – biochemical, small-molecule microarray, 635 nm fluorescence, stem cell growth factors, primary screen (AID 1073). The settings on record: higher = more signal.
The target in assay [6] is Pro-neuregulin-1, membrane-bound isoform (Homo sapiens) (UniProt Q02297). Description: small molecules binding neuregulin-1 protein – biochemical, small-molecule microarray, fluorescence 635/667, psychiatric disease protein project, primary screen (AID 1075).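 Note: score combines 667 nm spot fluorescence with signal to noise.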 The settings on record: NRG1 binding, 635 nm fluorescence, higher = more signal.
Chain of Pro-neuregulin-1, membrane-bound isoform (Homo sapiens) (Q02297 whole entry, looked up, the tested form may be a part, canonical isoform): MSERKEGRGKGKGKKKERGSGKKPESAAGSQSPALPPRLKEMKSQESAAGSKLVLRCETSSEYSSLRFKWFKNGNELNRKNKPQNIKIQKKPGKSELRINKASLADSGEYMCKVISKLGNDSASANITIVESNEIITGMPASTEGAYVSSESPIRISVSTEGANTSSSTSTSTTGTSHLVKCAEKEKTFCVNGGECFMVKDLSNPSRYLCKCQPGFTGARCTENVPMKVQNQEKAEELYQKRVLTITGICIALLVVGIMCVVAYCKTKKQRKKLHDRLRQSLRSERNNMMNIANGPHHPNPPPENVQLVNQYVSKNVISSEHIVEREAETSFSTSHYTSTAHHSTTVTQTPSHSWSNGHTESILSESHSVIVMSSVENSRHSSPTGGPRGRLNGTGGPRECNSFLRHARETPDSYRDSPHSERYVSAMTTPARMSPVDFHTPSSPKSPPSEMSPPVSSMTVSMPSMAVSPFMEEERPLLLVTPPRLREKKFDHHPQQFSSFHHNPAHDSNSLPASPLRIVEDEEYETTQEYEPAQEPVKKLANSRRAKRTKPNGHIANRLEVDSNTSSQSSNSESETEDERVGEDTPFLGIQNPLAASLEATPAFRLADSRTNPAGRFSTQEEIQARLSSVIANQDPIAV
In assay [7] the test system is Neuregulin-1 EGF-like domain. Description: small molecules binding NRG1 EGF domain – biochemical, small-molecule microarray, 635 nm fluorescence, primary screen (AID 1081).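 Note: binding of the protein to compounds printed on small-molecule microarray slides.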 The settings on record: higher = more signal.
A short description of assay [8]: FRG1 expression reporter modulators in myotubes – cell-based, C2C12 myotubes, firefly/Renilla luciferase, luminescence, FRG1 inhibition for FSHD, primary screen (AID 1084). To be noted: FRG1 promoter luciferase, higher = more signal, called active from +8 up or from −8 down.
Assay [9] in a line: small molecules captured by biotinylated probe aFST – biochemical, small-molecule microarray, fluorescence 635/667, stem cell growth factor project, primary screen (AID 1086).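 Note: score merges 667 nm fluorescence with signal-to-noise of each printed compound spot.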 To be noted: higher = more signal.
The nature of assay [10]: binders of probe aHhip on microarray, primary screen, stem cell growth factor project, biochemical, small-molecule microarray, fluorescence 635/667 (AID 1087).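 Note: score merges spot fluorescence at 667nm with spot signal to noise ratio.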 To be noted: higher = more signal.
Assay [11] has as its system PRMT1 (protein arginine N-methyltransferase 1). The experiment in a line: small molecules binding arginine methyltransferase PRMT1 – biochemical, small-molecule microarray, 635 nm fluorescence, primary screen (AID 1088).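 Note: binding of Prmt1 protein to compounds spotted on small-molecule microarray slides.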 The settings on record: higher = more signal.
Assay [12] in a line: growth effects on S. cerevisiae YJM789 – YJM789 clinical isolate, OD600, 24 h, basal, primary screen (AID 1089).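 Note: growth of clinical yeast isolate S. cerevisiae YJM 789 seeded 1000 cells per well; test concentration not given here.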 To be noted: higher = more signal, called active from +8 up or from −8 down.
Assay [13] in a line: S. pombe growth modifiers, basal conditions – strain 972, OD600, 24 h, no modulator, primary screen (AID 1090).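 Note: basal condition with compound alone and no growth modifier present; test concentration not given here.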 To be noted: S. pombe 972 growth, higher = more signal, called active from +8 up or from −8 down.
A short description of assay [14]: budding yeast growth modifiers under rapamycin – strain BY4716, OD600, 96 h, primary screen (AID 1091). Note: test concentration not given here. To be noted: S. cerevisiae BY4716 + rapamycin, higher = more signal, called active from +8 up or from −8 down.
The target in assay [15] is Torsin-1A-interacting protein 2 (Homo sapiens) (UniProt Q8NFQ8). The experiment in a line: small molecules binding lysate-expressed LULL1 – cell lysate, human LULL1 lysate, 635/667 nm fluorescence, primary screen (AID 1092).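 Note: score merges per-feature 667 nm fluorescence with signal-to-noise.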 To be noted: small-molecule microarray, hLULL1 lysate binding, 635 nm fluorescence; higher = more signal.
Chain of Torsin-1A-interacting protein 2 (Homo sapiens) (Q8NFQ8 whole entry, looked up): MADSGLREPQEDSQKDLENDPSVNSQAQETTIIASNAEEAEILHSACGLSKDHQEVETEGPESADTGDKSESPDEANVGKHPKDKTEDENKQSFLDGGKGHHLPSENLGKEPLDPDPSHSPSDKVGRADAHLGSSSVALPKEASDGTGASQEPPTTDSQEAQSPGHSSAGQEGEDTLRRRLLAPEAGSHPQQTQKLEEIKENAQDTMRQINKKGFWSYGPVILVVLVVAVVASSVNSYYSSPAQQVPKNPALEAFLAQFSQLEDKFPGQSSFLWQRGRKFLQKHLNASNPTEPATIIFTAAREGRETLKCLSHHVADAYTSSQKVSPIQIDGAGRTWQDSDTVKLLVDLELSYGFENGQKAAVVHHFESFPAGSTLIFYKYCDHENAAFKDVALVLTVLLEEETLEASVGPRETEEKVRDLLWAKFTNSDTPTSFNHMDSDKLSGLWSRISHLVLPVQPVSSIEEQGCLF
Assay [16] is described as follows: optical density change of DRC41 E. coli – strain DRC41, OD650, 24 h, E. coli filamentation project, primary screen (AID 1093).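 Note: MC1000 strain lacking acrAB efflux and sulA so SOS filamentation is blocked; test concentration not given here.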 The settings on record: E. coli DRC41 growth, higher = more signal, called active from +8 up or from −8 down.
Assay [17] can be described thus: probe aLefty2 binding to arrayed compounds – biochemical, biotinylated probe, 635/667 nm fluorescence, primary screen (AID 1094).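 Note: score merges spot fluorescence near 667 nm with spot signal-to-noise ratio.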 The settings on record: small-molecule microarray, higher = more signal.
Assay [18] concerns Noggin (protein binding on small-molecule microarray). Description: small molecules binding Noggin protein – biochemical, 635/667 nm fluorescence, primary screen (AID 1095).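 Note: score merges 667 nm feature fluorescence with signal to noise over triplicate slides.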 The settings on record: 635 nm fluorescence, higher = more signal.
Assay [19] has as its target Neurogenic locus notch homolog protein 3 (Homo sapiens) (UniProt Q9UM47). Description: small molecules binding NOTCH3 protein – biochemical, 635/667 nm fluorescence, primary screen (AID 1096). The settings on record: small-molecule microarray, 635 nm fluorescence, higher = more signal.
Assay [20] in a line: probe aEGFR binding to arrayed compounds – biochemical, biotinylated probe, 635/667 nm fluorescence, primary screen (AID 1097).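 Note: probe is a biotinylated anti-EGFR antibody binding compounds printed on slides; score combines fluorescence near 667 nm and signal to noise of each spot.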 To be noted: small-molecule microarray, higher = more signal.

Chain of Neurogenic locus notch homolog protein 3 (Homo sapiens) (Q9UM47 whole entry, looked up): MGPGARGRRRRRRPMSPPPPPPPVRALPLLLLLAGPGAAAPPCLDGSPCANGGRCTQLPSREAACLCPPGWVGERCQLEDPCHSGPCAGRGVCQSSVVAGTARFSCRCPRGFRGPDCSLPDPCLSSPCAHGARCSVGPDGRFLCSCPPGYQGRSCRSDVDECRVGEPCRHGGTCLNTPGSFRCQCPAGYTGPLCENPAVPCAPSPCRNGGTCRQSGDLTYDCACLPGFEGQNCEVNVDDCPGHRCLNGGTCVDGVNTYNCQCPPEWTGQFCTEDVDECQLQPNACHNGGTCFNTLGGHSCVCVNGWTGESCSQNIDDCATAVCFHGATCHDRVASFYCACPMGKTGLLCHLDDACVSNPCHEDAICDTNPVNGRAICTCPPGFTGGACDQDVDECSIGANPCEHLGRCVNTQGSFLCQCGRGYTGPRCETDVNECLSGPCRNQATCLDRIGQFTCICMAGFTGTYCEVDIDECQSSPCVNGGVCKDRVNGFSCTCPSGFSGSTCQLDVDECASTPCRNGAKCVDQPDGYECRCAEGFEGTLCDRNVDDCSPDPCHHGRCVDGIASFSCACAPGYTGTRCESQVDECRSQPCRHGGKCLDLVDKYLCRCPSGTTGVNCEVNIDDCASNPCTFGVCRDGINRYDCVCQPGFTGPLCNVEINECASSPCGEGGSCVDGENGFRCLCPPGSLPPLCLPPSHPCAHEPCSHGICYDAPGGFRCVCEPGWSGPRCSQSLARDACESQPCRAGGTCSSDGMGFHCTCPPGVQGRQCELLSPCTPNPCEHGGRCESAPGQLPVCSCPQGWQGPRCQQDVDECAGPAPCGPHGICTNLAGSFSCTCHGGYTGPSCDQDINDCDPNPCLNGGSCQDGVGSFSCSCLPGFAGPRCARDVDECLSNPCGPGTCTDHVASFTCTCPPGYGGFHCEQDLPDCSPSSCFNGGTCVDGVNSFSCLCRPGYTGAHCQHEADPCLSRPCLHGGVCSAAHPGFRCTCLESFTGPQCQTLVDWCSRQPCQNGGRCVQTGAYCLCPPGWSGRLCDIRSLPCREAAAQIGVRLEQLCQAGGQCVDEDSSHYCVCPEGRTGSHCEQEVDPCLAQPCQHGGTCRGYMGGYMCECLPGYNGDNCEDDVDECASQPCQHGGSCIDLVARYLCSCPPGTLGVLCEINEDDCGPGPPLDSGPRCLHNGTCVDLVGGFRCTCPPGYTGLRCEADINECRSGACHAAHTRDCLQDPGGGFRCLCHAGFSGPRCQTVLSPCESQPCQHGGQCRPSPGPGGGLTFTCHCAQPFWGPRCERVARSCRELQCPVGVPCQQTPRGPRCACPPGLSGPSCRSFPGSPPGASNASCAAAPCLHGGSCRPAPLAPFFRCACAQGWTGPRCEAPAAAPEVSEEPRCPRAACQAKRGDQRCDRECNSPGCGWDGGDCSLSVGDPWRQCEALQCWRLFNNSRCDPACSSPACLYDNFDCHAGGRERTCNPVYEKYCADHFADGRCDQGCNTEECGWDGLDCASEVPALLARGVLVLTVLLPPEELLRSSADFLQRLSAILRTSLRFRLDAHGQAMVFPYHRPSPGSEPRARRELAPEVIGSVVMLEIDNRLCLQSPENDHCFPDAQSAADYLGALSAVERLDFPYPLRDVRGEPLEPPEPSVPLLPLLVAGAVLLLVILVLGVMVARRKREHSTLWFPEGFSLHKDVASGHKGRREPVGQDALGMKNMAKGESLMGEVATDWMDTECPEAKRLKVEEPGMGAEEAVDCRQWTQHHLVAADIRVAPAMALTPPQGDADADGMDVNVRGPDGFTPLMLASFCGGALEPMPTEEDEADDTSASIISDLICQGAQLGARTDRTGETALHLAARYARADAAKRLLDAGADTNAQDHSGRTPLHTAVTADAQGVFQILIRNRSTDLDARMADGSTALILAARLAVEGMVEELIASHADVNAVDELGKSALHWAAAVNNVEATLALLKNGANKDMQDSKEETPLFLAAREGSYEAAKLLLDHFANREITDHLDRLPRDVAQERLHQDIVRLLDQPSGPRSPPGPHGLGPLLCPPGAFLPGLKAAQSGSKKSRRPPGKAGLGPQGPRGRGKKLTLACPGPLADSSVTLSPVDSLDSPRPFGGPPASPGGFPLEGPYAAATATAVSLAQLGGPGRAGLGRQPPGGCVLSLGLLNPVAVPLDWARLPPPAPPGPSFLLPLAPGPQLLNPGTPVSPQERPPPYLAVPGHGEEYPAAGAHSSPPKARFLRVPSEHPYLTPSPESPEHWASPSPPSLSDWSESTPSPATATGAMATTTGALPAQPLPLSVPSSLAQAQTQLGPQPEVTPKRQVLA

As for `O=C(CS)NCCCCCCNC(=O)[C@@H]1C[C@@H]2C(=O)N[C@@H](Cc3ccccc3)C(=O)N2[C@@H]1c1ccc(O)cc1`, the composite z-score was 0.0737 in assay [1]; 1.09 in [2]; -0.083 in assay [3]; 0.922 in [4]; 0.412 in assay [5]; 1.23 in assay [6]. Also, the composite z-score in assay [7] was 1.41; in [9], 0.245; in [10], 0.0373; in [11], 1.53; in assay [15], 2.97; in assay [17], -0.0741. Also, the composite z-score in assay [18] is 0.652; in assay [19], 1.16; in assay [20], -0.0271. The z-score in assay [8] is 1.21 (inactive); in assay [12], 0.205 (inactive); in assay [13], 1.52 (inactive); in assay [14], 1.99 (inactive); in assay [16] it was 0.988 (inactive).
As for `CC(C)(C)OC(=O)CC[C@]1(C(=O)N2CCCCC2)N=C(c2ccc(OCCCO)cc2)O[C@H]1c1ccccc1`, the composite z-score in assay [1] was -0.187; in assay [2], 1.67; in assay [3] it was 0.136; in assay [4] it was 1.07; in [5], 1.55; in assay [6] it was 1.53. The composite z-score in [7] is 1.27; in [9] it was 0.772; in assay [10], -0.299; in assay [11], 1.54; in assay [15], 3.48; in assay [17] it was 0.0224. Also, the composite z-score in [18] is 1.04; in [19] it was 1.15; in [20], -0.084. Further, the z-score was -4.25 (inactive) in [8]; -4.57 (inactive) in assay [12]; -3.11 (inactive) in [13]; -1.07 (inactive) in assay [14]; 0.726 (inactive) in [16].
For the molecule `C=CC(=O)O[C@@H](Cc1ccccc1)[C@H]1C2C=CCCC=C2CN1Cc1cccc(Cl)c1` (stereo not given in full), the composite z-score in [1] was 0.32; in assay [2], -0.32; in assay [3], -0.123; in assay [4], -0.682; in [5], -0.657; in [6], -0.518. The composite z-score is -1.2 in assay [7]; -0.254 in assay [9]; 0.176 in [10]; -2.25 in [11]; -0.469 in [15]; -0.192 in [17]. The results for the composite z-score in assay [18], in assay [19] and in assay [20] were -0.551, -1.53 and -0.189, respectively. For the same molecule, the z-score in assay [8] was -1.44 (inactive); in assay [12] it was -0.476 (inactive); in [13] it was -2.23 (inactive); in [14], -1.47 (inactive); in [16], 2.01 (inactive).
`CO[C@H]1O[C@H](CO)[C@@H](OC(=O)Nc2ccc3c(c2)OCO3)[C@H](OC(=O)Nc2ccccc2)[C@@H]1OC(=O)Nc1ccccc1`: the composite z-score in [1] was -0.214; in assay [2], 0.215; in assay [3] it was 0.0654; in assay [4] it was 0.949; in assay [5] it was -0.0622; in assay [6] it was 1.27. Also, the composite z-score in [7] is 1.29; in [9], 0.188; in [10], -0.0994; in assay [11], 1.55; in [15], 3.33; in assay [17], -0.0798. Also, the results for the composite z-score in [18], in assay [19] and in [20] were 1.02, 0.915 and -0.144, respectively. Further, the z-score in assay [8] is -1.6 (inactive); in [12], 0.738 (inactive); in assay [13] it was 0.51 (inactive); in assay [14] it was 4.42 (inactive); in assay [16] it was -1.17 (inactive).
Take `C=CCc1cccc([C@H]2N[C@H](C(=O)O)CC[C@@H]2C)c1`: the composite z-score was -0.746 in [1]; 0.604 in assay [2]; -0.221 in [3]; 0.502 in [4]; -0.441 in [5]; -0.0316 in assay [6]. For the same molecule, the composite z-score in assay [7] is 0.519; in [9] it was -0.099; in assay [10] it was 0.122; in assay [11] it was 0.453; in assay [15], -0.0584; in assay [17], -0.203. Besides, the composite z-score in assay [18] was 1.17; in assay [19] it was 0.245; in assay [20], -0.0828. Also, the z-score in [8] is -0.204 (inactive); in [12], 0.468 (inactive); in assay [13] it was 0.0843 (inactive); in assay [14] it was 2.04 (inactive); in [16], 0.271 (inactive).
